# Laboratory results taken from PMC7819943, “Rice protein-binding microarrays: a tool to detect cis-acting elements near promoter regions in rice”.
# The full ranking holds about 68,000 sequences; the median of “fluorescence intensity (a.u.)” is about 9,100, and the highest 2% start at about 16,000. Shown is part of a subset that was picked to be rich in the highest values.
# Target: OsWRKY34 (Oryza sativa, UniProt Q0JBA9 1-250)
# Experiment: protein-binding microarray (RPBM); PBS, 2% BSA, 51.3 ng/ul salmon testes DNA, 50 uM zinc acetate, 200 nM TF, 25 C, 1 h; high values mean tight binding
# Settings: protein: recombinant; tags: N-terminal polyhistidine and DsRed monomer fusion (pET32a); label: CyDye5-dUTP incorporated in the synthesized complementary strand; 3' TTTTT single-stranded linker to array surface; dsDNA, one strand shown
# Procedure, shortened: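 Binding signal is reported as fluorescence intensity per feature (arbitrary units) from an Axon 4000B scanner. Incubation used 200 nM of each Ni–NTA-purified, N-terminally polyhistidine- and DsRed-fused transcription factor from E. coli BL21-CodonPlus on a double-stranded custom Agilent array for 1 h at 25 °C, with 50 µM zinc acetate in the buffer, followed by washing.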
# OsWRKY34, sequence (Q0JBA9 entry or part of it): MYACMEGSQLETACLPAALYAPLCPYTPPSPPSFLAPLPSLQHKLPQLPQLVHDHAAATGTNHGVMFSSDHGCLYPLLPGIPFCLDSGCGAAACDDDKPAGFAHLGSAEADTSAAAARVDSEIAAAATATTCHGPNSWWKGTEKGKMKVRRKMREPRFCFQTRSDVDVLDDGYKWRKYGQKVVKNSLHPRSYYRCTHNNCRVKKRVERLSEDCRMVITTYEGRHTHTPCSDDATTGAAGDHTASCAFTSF
row,Sequence,binding signal
1,AAAAATATATCCAAGCAAATTCACACAGTCAAGTTCACTCCGGAGTCACCTAGTGCAG,14800 fluorescence intensity (a.u.)
2,CTAGTTGTGTTTGTTAATTTCTTTCTATACATGGGTTACCCGGAGTCACCTAGTGCAG,11700 fluorescence intensity (a.u.)
3,TGCATTTCAATTCAAATTTAAGTTGATTCGTTGACTTGTTCGGAGTCACCTAGTGCAG,10100 fluorescence intensity (a.u.)
4,TTCCTTTTTTTATGCAACTTTGACAAGCCTAATAGATATACGGAGTCACCTAGTGCAG,8500 fluorescence intensity (a.u.)
5,TCCGTTCCATCGTAATCCTTCTCCGATCCGAATTTGCTTCCGGAGTCACCTAGTGCAG,9120 fluorescence intensity (a.u.)
6,GTACTCCCTCCGTTTCGAAATATTTAACACCGTTGACTTTCGGAGTCACCTAGTGCAG,17400 fluorescence intensity (a.u.)
7,TCTTGACCAACGTTTAACCATTCGTTTTATTTAAAATTTTCGGAGTCACCTAGTGCAG,9450 fluorescence intensity (a.u.)
8,GAGGACTGGGGAGGGCGGGGAGAGGGGAGGGCGTCGCGTGCGGAGTCACCTAGTGCAG,24500 fluorescence intensity (a.u.)
9,ATGGCCGCTGTCTTATGTCGTCTCGTTCAAATAAAATCTCCGGAGTCACCTAGTGCAG,8370 fluorescence intensity (a.u.)
10,ATCCATCTTCTTCTTCTTTCTTTCTTTTCTTCCTCTTCTTCGGAGTCACCTAGTGCAG,10400 fluorescence intensity (a.u.)
11,GATGGCCTTGACCATGCAGAAACAGGCATGGTTTCCTTCGCGGAGTCACCTAGTGCAG,64500 fluorescence intensity (a.u.)
12,TGAGTCTTCACAATCCCATGTCACATGATCATGTGATCTTCGGAGTCACCTAGTGCAG,9860 fluorescence intensity (a.u.)
13,CCATCACCACCTCCCGATCCGCGCGCTTTCTCTCCCGCGCCGGAGTCACCTAGTGCAG,9090 fluorescence intensity (a.u.)
14,GGTTTGGTTTTGTTTAGTGGGTTAGAAGCCAATGAGAGCACGGAGTCACCTAGTGCAG,10300 fluorescence intensity (a.u.)
15,AACAGTGGTATCGTTGTGTAGGGGTGGGCTGGCAAAAAGACGGAGTCACCTAGTGCAG,20000 fluorescence intensity (a.u.)
16,CAGTTTCCACCCTGGGTGGGGTGGGGCCCACCTGTCGGGGCGGAGTCACCTAGTGCAG,9940 fluorescence intensity (a.u.)
17,GTCTAGTATAAATCAACGCCACACCACTTGCCTAGTCATCCGGAGTCACCTAGTGCAG,8070 fluorescence intensity (a.u.)
18,CGCTTCGCTGACGGTTGTGTGTTGGTGGGTGCAGGGGTGCCGGAGTCACCTAGTGCAG,12700 fluorescence intensity (a.u.)
19,TCTATTTTATAATCGGTGTGTTTGACTGGTATTTTTTAGCCGGAGTCACCTAGTGCAG,8930 fluorescence intensity (a.u.)
20,TACTGTTGCTGCTAGTTCACCATTTGCGCATTTCCTCTTCCGGAGTCACCTAGTGCAG,11700 fluorescence intensity (a.u.)
21,AATTTTGATAGATGTGGGATGTGTTGTAATTTGTAAATTTCGGAGTCACCTAGTGCAG,8270 fluorescence intensity (a.u.)

row,Sequence,binding signal
1,ACTTTTTTAAATATGTTTGACCGTTCGTTTTATTCAAAAACGGAGTCACCTAGTGCAG,8320 fluorescence intensity (a.u.)
2,CTCCGTTTTTTAATAGATGACGCCGTTGACTTTTTCTCACCGGAGTCACCTAGTGCAG,27800 fluorescence intensity (a.u.)
3,CCGAAGATATCAACCAAACAGACCCGAACTTCTTCCCATTCGGAGTCACCTAGTGCAG,8360 fluorescence intensity (a.u.)
4,AGCGCTACTCCACATCTGTTTGCTCGTGCTCTCCGGATCTCGGAGTCACCTAGTGCAG,8550 fluorescence intensity (a.u.)
5,GTGCGTGGGGCGAAGGGAGGGGAAGAAGAAGAAGGAGAAGCGGAGTCACCTAGTGCAG,8080 fluorescence intensity (a.u.)
6,CTTATGTCTCACTAAATATTTACTTTTGCCATCGGCAAATCGGAGTCACCTAGTGCAG,8080 fluorescence intensity (a.u.)
7,GGGGTATAATTTGTGTCTTAGCTGATAGAATGTGCAGTTGCGGAGTCACCTAGTGCAG,9980 fluorescence intensity (a.u.)
8,GATAGGTTGTGTGTGTGCAGTGTGTGTTTATAAGAGGTGACGGAGTCACCTAGTGCAG,10200 fluorescence intensity (a.u.)
9,GTCCTATCGCGTAGCCCACACTCCACCCTATCGCGCCTTCCGGAGTCACCTAGTGCAG,11500 fluorescence intensity (a.u.)
10,ATCCGTCCGTTTCGTTCCGTACGAACCGCCGGCGTTCAAACGGAGTCACCTAGTGCAG,8580 fluorescence intensity (a.u.)
11,CGGAGATCTTCAGAAACGAGTTATTTTTCCTCGCAAAACGCGGAGTCACCTAGTGCAG,8690 fluorescence intensity (a.u.)
12,ATTCTTCATTCTTTTTGTGTGTGTTTCAGTGTGTTTGTTTCGGAGTCACCTAGTGCAG,15800 fluorescence intensity (a.u.)
13,GTGGCCTTTGGGAGCGGTGACCTGCTGCTCCATCCTTCATCGGAGTCACCTAGTGCAG,9620 fluorescence intensity (a.u.)
14,TTCGGAGGCGGAGGCGGTGGTGGGCTTGGTGGAGGTGGCGCGGAGTCACCTAGTGCAG,9860 fluorescence intensity (a.u.)
15,GCAACTTTTTTTCCAAATGTTTGGCATCTGGTGTGTCATCCGGAGTCACCTAGTGCAG,8040 fluorescence intensity (a.u.)
16,GCGGAGGTGGTGTGGGTGGGTGAGTGAGTGAGGAGTGATGCGGAGTCACCTAGTGCAG,17400 fluorescence intensity (a.u.)
17,ATTGAAACATGATCCGAGTCATAGCCTGACTGGAATTCTTCGGAGTCACCTAGTGCAG,9120 fluorescence intensity (a.u.)
18,GTTGCATTTGCCGCTGCGACACGGACCCCGCCTTAATAACCGGAGTCACCTAGTGCAG,9020 fluorescence intensity (a.u.)
19,CCACTCACCACGCGCGCTGCCCGCTTGCCTCCTCTGCCCACGGAGTCACCTAGTGCAG,10200 fluorescence intensity (a.u.)
20,AAGACGAACGGTCAAATATGTGCTAAAAAGTCAACGGTGTCGGAGTCACCTAGTGCAG,9990 fluorescence intensity (a.u.)
21,AGTTGATCGCGGTCAAATCGTCACGTTAGTTGAACCCGGTCGGAGTCACCTAGTGCAG,8260 fluorescence intensity (a.u.)

row,Sequence,binding signal
1,GGCGGGGCGGCGGAGGTGGTGGTGGGGAGGGCGAGAGATGCGGAGTCACCTAGTGCAG,23400 fluorescence intensity (a.u.)
2,TCCTGTGCCTCTCTCATGGTGTGGGTGTCTGTGTCTTTGACGGAGTCACCTAGTGCAG,9040 fluorescence intensity (a.u.)
3,TGTGTTTGAGGGGTGTGTATGTGTTGTGTTGTAGGTCAACCGGAGTCACCTAGTGCAG,9510 fluorescence intensity (a.u.)
4,ACTCCCTCCTTCCCTAAATGTTTGACACCGTTGACTTTTTCGGAGTCACCTAGTGCAG,19600 fluorescence intensity (a.u.)
5,CATTGTTCCTCACAGGATCAGGGGTGGAGAGTGAAGAGAGCGGAGTCACCTAGTGCAG,8070 fluorescence intensity (a.u.)
6,CACCATCCCAAAATATTTGACGCCGTTGACTTTTTTAAAACGGAGTCACCTAGTGCAG,14000 fluorescence intensity (a.u.)
7,TCATTGCTCTCTGTGTTTCTCCGCTATGCCGCCACGTCTTCGGAGTCACCTAGTGCAG,16700 fluorescence intensity (a.u.)
8,GACTTTTTAGTACGTGTTTGACCATTCGTCTTATTCAAAACGGAGTCACCTAGTGCAG,11900 fluorescence intensity (a.u.)
9,GCGGATTTCCTTTCTAAACGTGCCAACGATGTGTTCTTGTCGGAGTCACCTAGTGCAG,8250 fluorescence intensity (a.u.)
10,TGTTTGACACCGTTGACTTTTTAGCACATGTTTGACCGTTCGGAGTCACCTAGTGCAG,38000 fluorescence intensity (a.u.)
11,ATTGAGCGATTTTCGGTATTTCACGATGGGTTATATTTTACGGAGTCACCTAGTGCAG,8720 fluorescence intensity (a.u.)
12,GTATAACGCCGTTGACTTTTTAACCAATGTTTGACCATTCCGGAGTCACCTAGTGCAG,40400 fluorescence intensity (a.u.)
13,TCTGTCCCTCAATCCCGCGACGCCGCCGCCGTTCTGCTCCCGGAGTCACCTAGTGCAG,10000 fluorescence intensity (a.u.)
14,CACCTCACCCTCACCCGCACACGCCGACACCCCGACGCGTCGGAGTCACCTAGTGCAG,9390 fluorescence intensity (a.u.)
15,TGGAGGTGGGGAGGATGCGGGAGAGGGAGGTGATGATGGGCGGAGTCACCTAGTGCAG,8790 fluorescence intensity (a.u.)
16,TTCTCTTTTATCTGTTTGCTTCCTATAAATTCTACGCGATCGGAGTCACCTAGTGCAG,8480 fluorescence intensity (a.u.)
17,TTGTGGGAGGAGGGGATGGAATGATGATGACTCTGTTTTTCGGAGTCACCTAGTGCAG,8200 fluorescence intensity (a.u.)
18,ATACCTCTTGTGTATTAATTAAACATTAGTGTTTCTGTTCCGGAGTCACCTAGTGCAG,48000 fluorescence intensity (a.u.)
19,GGCTAGGTTGTGCGCGCCCTTCTCGATGTAGCAATAGCAACGGAGTCACCTAGTGCAG,8520 fluorescence intensity (a.u.)
20,ACTTCCCATTGTTGTTGCCATCGCCGCCGCCGCCGCCGCCCGGAGTCACCTAGTGCAG,12200 fluorescence intensity (a.u.)
21,ATTGTCTTGGCTGCTGTCTTTATAGTATTCACTCATCTGCCGGAGTCACCTAGTGCAG,18500 fluorescence intensity (a.u.)

row,Sequence,binding signal
1,TTGACTTTTGCTTGCACTGTTTGATTACTCGTCTTATTAACGGAGTCACCTAGTGCAG,8670 fluorescence intensity (a.u.)
2,ATAGTACGAATGGTTAGCCCAAAAGTCAGTGTCTTCATTCCGGAGTCACCTAGTGCAG,10300 fluorescence intensity (a.u.)
3,GGTTGAGGCTGTTTTCCGATCGTTCCGACCGTTTTCATCCCGGAGTCACCTAGTGCAG,8700 fluorescence intensity (a.u.)
4,ACGGCACCTCATAGATTATTCCGTCCGTTCCAACAACCTCCGGAGTCACCTAGTGCAG,8320 fluorescence intensity (a.u.)
5,CCTTTGTTCTTGCCGTCTCTTTTTTTTTTTTACAGAAGAACGGAGTCACCTAGTGCAG,14600 fluorescence intensity (a.u.)
6,CGTGAGGAATGGGATTTTTATTTTGCTGGTTACTGTTTGACGGAGTCACCTAGTGCAG,10000 fluorescence intensity (a.u.)
7,TAAAGTCAAACTGTTTTTTTAAGTTTGACCAAGCTTTTGACGGAGTCACCTAGTGCAG,10400 fluorescence intensity (a.u.)
8,AGGTGGTGTAGCGCGCGCGGGTGGGGTTGGGTTACGTGGTCGGAGTCACCTAGTGCAG,15600 fluorescence intensity (a.u.)
9,GTATTTTAATGTATGACATTGTTGACTTTTTGATTAACGTCGGAGTCACCTAGTGCAG,13000 fluorescence intensity (a.u.)
10,GTCTGAGTACACTTCTGAGGCTTCTTTGGTCGTTTTGGCCCGGAGTCACCTAGTGCAG,9790 fluorescence intensity (a.u.)
11,TTGACATAAATTTTCAACCAACCCGTTGTTTTTGTTTTACCGGAGTCACCTAGTGCAG,9250 fluorescence intensity (a.u.)
12,TCGATTCCGGCGTGCGAATTCCTCCACCTCGCCGCCGCCGCGGAGTCACCTAGTGCAG,8810 fluorescence intensity (a.u.)
13,TGTTGACTTTTGGATACATGTTTGACAATTCGTCTTATTTCGGAGTCACCTAGTGCAG,14700 fluorescence intensity (a.u.)
14,GCCCGGCCCAGTAGATACCACCACCTCACACTCCATTCGCCGGAGTCACCTAGTGCAG,9860 fluorescence intensity (a.u.)
15,AACTTGAGCGTTGACCGCTTTGACTCCTCTTCTTTCTCCACGGAGTCACCTAGTGCAG,24900 fluorescence intensity (a.u.)
16,GACTTTTTAGCACATTTTTGACCGTTCATCTTATTCAAAACGGAGTCACCTAGTGCAG,8780 fluorescence intensity (a.u.)
17,CTTATACATTGGGTTGAGGGTTTTTTTGGTTGAGTTCGGCCGGAGTCACCTAGTGCAG,9220 fluorescence intensity (a.u.)
18,TCCATCACTAGCTATTTTGGTACTTTCATCTACTTATTACCGGAGTCACCTAGTGCAG,8340 fluorescence intensity (a.u.)
19,GAGGAGGAGGTGGAGCTACTGGTGGTGGTGGTGGTGGTGGCGGAGTCACCTAGTGCAG,16200 fluorescence intensity (a.u.)
20,TGTTATGCAAATGTGCAAATGCAAAAGTTGGCCGCAAGAACGGAGTCACCTAGTGCAG,17600 fluorescence intensity (a.u.)
21,ATATACATAAGCTTCTCGTGCACACACAAACTAACATAAACGGAGTCACCTAGTGCAG,8610 fluorescence intensity (a.u.)
